LASV entry inh = blocks Lassa virus binding or cell entry; Lassa virus pseudotyped entry inhibition, cell-based qHTS; Potency, µM (series often up to 49.2 µM), hits mostly inhibitors; 18,000 compounds, 4.1% hits; AID 720533
Marburg entry = blocks Marburg virus binding or cell entry. Marburg virus pseudotype entry/binding inhibition, cell-based. Potency, µM (top dose mostly 49.2 µM), hits mostly inhibitors. 18,000 compounds, 6.5% hits
Large screens that a line does not name were inactive; ! = not active in a repeat. An excerpt weighted towards active compounds, which were near 7.1% of everything screened. Calls follow the shape of the full dose curve; tested in HEK293 cells.

NC(=NCCCCCCN=C(N)/N=C(\N)Nc1ccc(Cl)cc1)/N=C(\N)Nc1ccc(Cl)cc1	LASV entry inh 10µM!, Marburg entry inconclusive
CC[C@@H](C)[C@@H](CO[C@@H](Cc1ccccc1)C(=O)N[C@@H](CCS(C)(=O)=O)C(=O)OC(C)C)NC[C@@H](N)CS	Marburg entry 10µM
COc1cc2c(cc1OC)[C@@H]1O[C@](c3ccsc3)(C2)Oc2c1c(=O)oc1ccc(F)cc21	none
COc1ccc2c(c1)CCc1cnc(-n3ncc(C(=O)N4CCN(CCO)CC4)c3C3CC3)nc1-2	none
CC(C)CCCC1(C)C=Cc2c(O)c3c(c(CCC(C)C)c2O1)OC12C(CC4CC1C(C)(C)OC2(CCC(C)C(=O)O)C4O)C3=O (stereo unspecified)	none
CN[C@@H](C)[C@H](O)c1ccccc1	none
CCCCN1CC(COCc2ccccc2)Oc2cccc(Oc3ccccc3)c2S1(=O)=O (stereo unspecified)	LASV entry inh 4µM
COc1ccc2c(c1)OCc1c-2oc2cc(OC)ccc12	none
O=C1CCCC=C1C(O)CCOCc1ccccc1 (stereo unspecified)	none
O=C(Nc1ccc(Br)cc1)c1cccc(S(=O)(=O)Nc2ccc(Br)cc2)c1	LASV entry inh 22.4µM, Marburg entry inconclusive
CCc1cc2c(nc1CC)CCN(CCC(C)=NOC[C@@H](O)[C@H]1O[C@@H]3OC(C)(C)O[C@H]3[C@@H]1O)C2	none
CC=COC(=O)N[C@@H](c1ccccc1)[C@]1(C(C)=O)CCCC1=O	none (no result: LASV entry inh)
CNCCNS(=O)(=O)c1cccc2cnccc12	none
C[C@@H]1CC([C@H](O)CC2CC(=O)NC(=O)C2)C(=O)[C@@H](C)C1 (stereo partly specified)	LASV entry inh 1µM, Marburg entry inconclusive
COc1ccc([C@]23Cc4cc(OC)c(OC)cc4[C@H](O2)C2=C(CC4(CCCCC4)OC2=O)O3)cc1	none
O=C1[C@H]2[C@@H]3[C@@H](O)[C@H](O)CC(=NOCc4ccccc4)[C@@H]3CC[C@H]2C(=O)N1C1CCCCC1	none (no result: LASV entry inh)
CN1CCCN([C@@H](c2ccccc2)c2ccc(Cl)cc2)CC1	Marburg entry 11.2µM
CCOC(=O)NN=C1C[C@@H](O)[C@@H](O)[C@@H]2[C@H]3C(=O)N(C4CCCCC4)C(=O)[C@@H]3CC[C@@H]12	none (no result: LASV entry inh)
Cc1ncc(COP(=O)(O)O)c(CN)c1O	none
COc1cccc(CO[C@H]2C=C[C@@H](c3ccccc3)O[C@H]2COC(C)=O)c1	none
COC(=O)[C@]12C[C@@H]3CCN(C(=O)N[C@@H]1c1ccccc1)[C@@]32C	none (no result: LASV entry inh)
COC(=O)C1CCN(Cc2ccc3c(c2)CN(C(=O)c2cc4ccccc4n2C)CCO3)CC1	none
CNC(=O)Oc1ccc2c(c1)[C@]1(C)CCN(C)[C@@H]1N2C	none
Nc1c2ccccc2nc2ccccc12	LASV entry inh inconclusive, Marburg entry 14µM
CC1=C[C@@H](COCc2ccccc2)O[C@@]2(C1)C(=O)Nc1cccc(Br)c12	none
COc1cc(-c2ccc(-[n+]3nc(-c4ccccc4)nn3-c3ccc([N+](=O)[O-])cc3)c(OC)c2)ccc1-[n+]1nc(-c2ccccc2)nn1-c1ccc([N+](=O)[O-])cc1	LASV entry inh 14µM, Marburg entry 14µM
CC(=O)c1ccc2c(c1)N(CCCN1CCN(CCO)CC1)c1ccccc1S2	LASV entry inh 28.2µM, Marburg entry 10µM
Cc1c(C(=O)NN2CCCCC2)nn(-c2ccc(Cl)cc2Cl)c1-c1ccc(Cl)cc1	LASV entry inh 16µM, Marburg entry 14µM
NS(=O)(=O)c1ccc(Nc2ncc(-c3ccccc3)o2)cc1	none
C#CCN1C(=O)CC[C@@]23C1=NC(C(=O)OC)=C(C(=O)OC)[C@@H]2N(CC=C(C)C)c1ccccc13	none (no result: LASV entry inh)
COC1=C(C(=O)c2ccccc2)C(=O)[C@@]2(CC=C(C)C)C[C@H](C(=O)OCC(F)(F)F)C(C)(C)[C@@]1(CC=C(C)C)C2=O	none
Nc1nonc1-c1nc2cnccc2n1C1CCCCC1	Marburg entry inconclusive
CC(C)NC[C@@H](O)COc1cccc2[nH]ccc12	none
COc1cc(C)c(NC(=O)CN(C)C)cc1Nc1nc(Nc2cccc(F)c2C(N)=O)c2cc[nH]c2n1	LASV entry inh inconclusive, Marburg entry 0.79µM
COc1cccc(-c2cc(=O)c3cc(NC(=O)c4ccc(Cl)cc4)ccc3[nH]2)c1	Marburg entry inconclusive
COCc1ccc(CN2CCOc3c(O)cc(-c4cc(C)c5ccc(F)cc5n4)cc3C2)o1	LASV entry inh inconclusive
COC(=O)C1=C(C)N(Cc2ccccc2)C(=NCCc2ccccn2)NC1c1cccc(F)c1 (stereo unspecified)	none
CCOC(=O)CCN1C(=O)[C@@H]2[C@H]3[C@H](O)[C@H](O)CC(=NOCc4ccccc4)[C@@H]3CC[C@H]2C1=O	none
CCOC(=O)c1c(C)n(C)c2ccc(O)cc12	none
CC(C)C1C(=O)N(Cc2cn(CC3CCCCC3)nn2)CCS(=O)(=O)N1Cc1ccc(-c2ccc(F)nc2)cc1 (stereo unspecified)	LASV entry inh 20µM, Marburg entry inconclusive
Cc1cccc(C(=O)N2CCC(=O)N([C@H](COCc3ccccc3)Cc3ccccc3)CC2)c1	LASV entry inh inconclusive
COC(=O)C1=C(C)NC(C)=C(C(=O)OCCSc2ccccc2)C1C (stereo unspecified)	LASV entry inh 12.6µM, Marburg entry inconclusive
Cc1nnc2n1-c1sc(CCC(=O)N3CCOCC3)cc1C(c1ccccc1Cl)=NC2	none
CN(C)CCCN1c2ccccc2Sc2ccc(C(F)(F)F)cc21	LASV entry inh inconclusive, Marburg entry 11µM
CCCCCCCC/C=C\CCCCCCCC(=O)N[C@@H](CO)Cc1ccc(O)cc1	LASV entry inh 28µM, Marburg entry inconclusive
C[C@H]1CC[C@]2(NC1)O[C@H]1C[C@H]3[C@@H]4CC[C@H]5C[C@@H](O[C@@H]6O[C@H](CO)[C@H](O[C@@H]7O[C@H](CO)[C@@H](O)[C@H](O[C@@H]8OC[C@@H](O)[C@H](O)[C@H]8O)[C@H]7O[C@@H]7O[C@H](CO)[C@@H](O)[C@H](O)[C@H]7O)[C@H](O)[C@H]6O)CC[C@]5(C)[C@H]4CC[C@]3(C)[C@H]1[C@@H]2C	LASV entry inh 14µM, Marburg entry 4.5µM
C#C[C@@H]1C=C[C@H](Oc2ccc(OC)cc2)[C@H](CO)O1	none
CC(C)(CNC(=O)c1cnn(-c2ncc3c(n2)-c2ccccc2CCC3)c1C1CC1)N1CCOCC1	none
CCCCN(CCCC)Cc1cc(=O)oc2cc(C)cc(C)c12	none
Clc1ccc2c(c1)N=C(N1CCNCC1)c1ccccc1N2	LASV entry inh inconclusive, Marburg entry 10µM
CN(Cc1cnc2nc(N)nc(N)c2n1)c1ccc(C(=O)NC(CCC(=O)O)C(=O)O)cc1 (stereo unspecified)	LASV entry inh inconclusive, Marburg entry 0.28µM
CCOC(=O)Nc1ccc2c(c1)N(C(=O)CCN1CCOCC1)c1ccccc1S2	none
CC(C)C1C(=O)N(Cc2cn(CC3CCCCC3)nn2)CCS(=O)(=O)N1Cc1ccc(-c2ccc(Cl)nc2)cc1 (stereo unspecified)	Marburg entry inconclusive
NS(=O)(=O)c1ccc(Nc2cc(-c3cccc(O)c3)[nH]n2)cc1	none
CCN1C(=O)[C@@H]2[C@H]3[C@H](O)[C@H](O)CC(=NOC[C@H]4O[C@H](c5ccccc5)C=C[C@H]4Oc4ccc(OC)cc4)[C@@H]3CC[C@H]2C1=O	none
CCN1C(=NCCc2cccnc2)NC(c2ccccc2)C(C(=O)OC)=C1C (stereo unspecified)	Marburg entry inconclusive
COc1ccc(CN2CCCC(c3nc(-c4ccncc4)ncc3-c3ccccc3)C2)c(OC)c1OC (stereo unspecified)	Marburg entry inconclusive

Screens deposited in PubChem BioAssay by National Center for Advancing Translational Sciences (NCATS).
